# In PubChem BioAssay:
# Several values for one entry are separate records, joined by “and”; a condition that tells them apart may be missing. Identical values can stand only once. For some assays here: Potency and affinity values are given separately. Activity calls are given as the source filed them.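 How the source made its calls, unless noted: active means compounds whose cell count with miR-34 switched on is under 0.7 times the count with it off; inactive means the rest.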
# Key:
# [1] = polyglutamine-triggered caspase-3 activation inhibitors, cell-based (AID 1583); settings: polyglutamine-induced caspase-3 activation, cell assay; stronger effect = higher value;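 tested at 10 µM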
# [2] = suppressors of polyQ aggregation in yeast, 75Q-TubU reporter (AID 1593); settings: Yeast 75Q polyglutamine aggregation reporter
# [3] = rescue of polyQ-huntingtin neuronal dysfunction in worms, whole organism, C. elegans mechanosensory neurons, N-terminal huntingtin (AID 1599); settings: touch response, stronger effect = higher value
# [4] = inhibitors of mitochondrial cytochrome c release, biochemical, purified mitochondria (AID 1603); settings: stronger effect = lower value;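 further: mouse liver mitochondria challenged with calcium chloride; signal normalized to the plate average as 100%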
# [5] = inhibitors of polyQ protein aggregation (AID 1604); settings: polyglutamine-induced protein aggregation inhibition assay; stronger effect = higher value; tested at 2.5 µM
# [6] = enhancers of glutamate uptake in motor neurons, MN-1 cell line (AID 1612); settings: MN-1 motor neuron cells, stronger effect = higher value;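 further: tested at 1 µM final; 0% = mean of DMSO vehicle wells on each plate; positive means more glutamate uptake than control and negative means less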
# [7] = reducers of polyQ inclusions in PC12 cells, cell-based, NGF-treated PC12, GFPQ80 (AID 1614); settings: PC12 NGF-treated GFP-polyQ80 inclusion reduction;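 further: lower means fewer inclusions and 0 means no inclusions at all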
# [8] = suppressors of polyglutamine aggregation in yeast, 75Q-TubH (AID 1616); settings: S. cerevisiae 75Q-TubH polyglutamine aggregation suppression; stronger effect = higher value
# [9] = circadian clock period modulators, cell-based, LOPAC library, luminescence reporter (AID 2774; call rule not given here;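 further: values are relative to mean of DMSO wells on each plate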); settings: circadian reporter cells, at 7 µM, actives lie on both sides
# [10] = liver-stage malaria parasite growth inhibition, primary screen, cell-based, HepG2, luciferase luminescence, HepG2 viability (AID 624349; in the data active means parasite load remaining mostly below about 12%, no sharp cut-off; inactive means mostly above about 10%;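 further: 100% = mean of DMSO negative control wells on the same plate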); settings: P. berghei liver stage in HepG2, luciferase luminescence, concentration not given here; parasite load remaining: stronger effect = lower value; viability: measured here: HepG2 viability without parasites
# [11] = target: 6-phosphogluconate dehydrogenase, decarboxylating (Homo sapiens) (UniProt P52209); experiment: 6PGD enzyme inhibitors, primary screen, biochemical, human, recombinant enzyme, NADPH absorbance (AID 1159550;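 active means at least 20% inhibition of 6-phosphogluconate dehydrogenase activity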); settings: recombinant 6PGD, NADPH absorbance 341 nm; at 10 µM; stronger effect = higher value
# Sequence of 6-phosphogluconate dehydrogenase, decarboxylating (Homo sapiens) (P52209 whole entry, looked up): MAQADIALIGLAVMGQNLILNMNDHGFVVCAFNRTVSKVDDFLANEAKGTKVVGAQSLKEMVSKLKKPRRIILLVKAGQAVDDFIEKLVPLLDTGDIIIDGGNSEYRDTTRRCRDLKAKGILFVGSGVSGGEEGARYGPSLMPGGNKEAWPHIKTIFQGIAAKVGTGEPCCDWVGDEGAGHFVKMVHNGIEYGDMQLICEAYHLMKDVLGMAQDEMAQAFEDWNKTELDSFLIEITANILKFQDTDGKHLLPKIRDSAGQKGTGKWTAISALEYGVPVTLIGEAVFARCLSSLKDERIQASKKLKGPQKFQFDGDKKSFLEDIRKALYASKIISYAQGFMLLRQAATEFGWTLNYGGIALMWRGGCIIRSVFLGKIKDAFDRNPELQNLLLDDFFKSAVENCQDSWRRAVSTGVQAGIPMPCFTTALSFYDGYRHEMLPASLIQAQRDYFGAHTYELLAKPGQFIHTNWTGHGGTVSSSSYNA
# [12] = differential killing of epithelial or mesenchymal cells, primary screen, imaging, PC-3E GFP, TEM4-18 mCherry, co-culture (AID 1345086;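 active means compounds killing one labelled cell type while sparing the other, by normalised counts and ratio limits, not self-fluorescent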;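 on all read-outs here: cells exposed to compound for 72 h before imaging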;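 on red/green cell ratio (normalised): normalised mesenchymal count divided by normalised epithelial count so high means epithelial killing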); settings: imaging cell counts, at 1 µM; for red/green cell ratio (normalised): actives lie on both sides, counts scaled to control wells, 1 = unselective
# [13] = sensitizers of A549 cells to miR-34 induction, primary screen, imaging, A549 dox-inducible miR-34, nuclei and caspase counts (AID 1347080); settings: A549 miR-34 inducible, Hoechst nuclei count, 48 h
# [14] = phospholipid biosynthesis inhibitors in animal cells, primary screen, cell-based, LOPAC library, screen 4 (AID 1347384; call rule not given here); settings: phospholipid biosynthesis inhibition screen, at 10 µM
# [15] = viability rescue of complex I mutant cybrids, primary screen, cell-based, galactose medium, ATP luminescence (AID 1645843;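 active means z-score of at least 1.8 in each of two replicates, scored against plate mean and spread of sample wells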;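 further: positive z means more ATP and so rescue of galactose-driven cybrid death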); settings: complex I mutant cybrid cells, 72 h, stronger effect = higher value
# [16] = survival rescue of mitochondrial mutant cells in low glucose, primary screen, MELAS cybrids, Rieske KO mouse fibroblasts, CellTiter-Glo (AID 1508586;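 active means mean z-score across replicates of 1.96 or higher in either the MELAS or the Rieske mutant cell line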;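 further: z relative to plate mean and SD of compound and empty wells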)
# [17] = target: NAD(+) hydrolase SARM1 (Homo sapiens) (UniProt Q6SZW1); experiment: SARM1 TIR NADase inhibitors, cell lysate, NAD-Glo luminescence (AID 1508614;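 active means compound whose remaining NAD level is above about 45 nM, limit read from the data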); settings: SAM-TIR HEK293T lysate NADase, at 1 µM, stronger effect = higher value
# Sequence of NAD(+) hydrolase SARM1 (Homo sapiens) (Q6SZW1 whole entry, looked up, the tested form may be a part): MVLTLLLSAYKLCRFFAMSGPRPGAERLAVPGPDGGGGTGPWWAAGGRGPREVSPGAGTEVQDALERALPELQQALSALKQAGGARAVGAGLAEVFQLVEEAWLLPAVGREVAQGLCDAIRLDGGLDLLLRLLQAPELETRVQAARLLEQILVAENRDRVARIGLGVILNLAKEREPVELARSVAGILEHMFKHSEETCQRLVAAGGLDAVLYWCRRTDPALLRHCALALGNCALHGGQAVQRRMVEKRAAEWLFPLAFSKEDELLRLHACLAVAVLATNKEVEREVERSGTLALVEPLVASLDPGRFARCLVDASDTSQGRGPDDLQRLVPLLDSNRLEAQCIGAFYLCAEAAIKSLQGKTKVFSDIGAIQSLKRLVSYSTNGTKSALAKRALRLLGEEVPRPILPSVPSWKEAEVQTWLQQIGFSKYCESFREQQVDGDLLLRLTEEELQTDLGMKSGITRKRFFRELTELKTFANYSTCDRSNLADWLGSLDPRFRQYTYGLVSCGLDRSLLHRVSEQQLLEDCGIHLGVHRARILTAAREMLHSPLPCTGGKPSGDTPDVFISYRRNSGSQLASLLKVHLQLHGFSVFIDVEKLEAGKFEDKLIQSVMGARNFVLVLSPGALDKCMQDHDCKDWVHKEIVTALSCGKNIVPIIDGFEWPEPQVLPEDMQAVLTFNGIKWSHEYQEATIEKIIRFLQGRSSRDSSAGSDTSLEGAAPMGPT
# [18] = target: Mitogen-activated protein kinase 7 (Homo sapiens) (UniProt Q13164); experiment: ERK5 transactivation activators in reporter cells, primary screen, cell-based, HTS (AID 1508626;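 active means luciferase signal above three times the same-plate solvent-only control wells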;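 further: luciferase driven by Gal4-ERK5 fusion binding five Gal4 sites before minimal TATA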); settings: HeLa Gal4-ERK5 transactivation, 18 h, at 5 µM, stronger effect = higher value
# Sequence of Mitogen-activated protein kinase 7 (Homo sapiens) (Q13164 whole entry, looked up, the tested form may be a part): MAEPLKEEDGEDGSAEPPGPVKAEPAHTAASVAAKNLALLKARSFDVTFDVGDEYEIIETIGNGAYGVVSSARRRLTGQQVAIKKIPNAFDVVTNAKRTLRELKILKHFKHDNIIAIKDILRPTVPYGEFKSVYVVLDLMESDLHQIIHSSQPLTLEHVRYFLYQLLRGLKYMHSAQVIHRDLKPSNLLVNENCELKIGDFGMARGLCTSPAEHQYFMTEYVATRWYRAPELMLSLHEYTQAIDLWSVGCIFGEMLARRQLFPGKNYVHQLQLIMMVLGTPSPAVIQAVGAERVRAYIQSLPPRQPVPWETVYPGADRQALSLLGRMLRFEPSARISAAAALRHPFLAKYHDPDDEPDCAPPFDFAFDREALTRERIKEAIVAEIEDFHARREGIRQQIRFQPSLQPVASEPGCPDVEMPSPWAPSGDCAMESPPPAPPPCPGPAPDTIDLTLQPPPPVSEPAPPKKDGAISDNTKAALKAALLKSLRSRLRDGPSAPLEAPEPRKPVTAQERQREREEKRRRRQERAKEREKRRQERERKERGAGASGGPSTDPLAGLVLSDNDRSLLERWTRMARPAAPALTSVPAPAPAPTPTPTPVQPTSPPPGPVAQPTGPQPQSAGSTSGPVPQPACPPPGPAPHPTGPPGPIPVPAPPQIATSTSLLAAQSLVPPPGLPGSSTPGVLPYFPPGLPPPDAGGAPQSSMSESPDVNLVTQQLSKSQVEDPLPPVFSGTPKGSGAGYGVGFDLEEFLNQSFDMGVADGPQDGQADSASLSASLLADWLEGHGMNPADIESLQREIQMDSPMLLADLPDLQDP
# [19] = hESC survival regulators, cell-based (AID 493140; call rule not given here;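 further: cells exposed to compounds for four days before counting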); settings: human embryonic stem cell survival screen; stronger effect = higher value
# [20] = measured here: epithelial PC-3E GFP cell survival
# [21] = measured here: mesenchymal TEM4-18 mCherry cell survival
# [22] = stronger effect = lower value, cell number ratio, induced over uninduced
# [23] = measured here: relative caspase fold change +Dox/-Dox
# [24] = measured here: total cells with miR-34 induction, stronger effect = lower value
# [25] = measured here: total cells without miR-34 induction
# [26] = MELAS cybrid survival, CellTiter-Glo 48 h, stronger effect = higher value
# [27] = Rieske KO mouse fibroblast survival, CellTiter-Glo 72 h
compound,measurement,setting,value
CN1CCc2cccc3c2C1Cc1ccc(O)c(O)c1-3 (stereo not drawn),inhibition,[1],1.43%
same,score,[2],0.79
same,rescue above control,[3],3.21
same,cytochrome c release ratio,[4],0.9
same,inhibition of aggregation,[5],85.7%
same,glutamate uptake change,[6],14%
same,inclusion score,[7],2
same,aggregation suppression score,[8],1.03
same,period change,[9],0.35 h (inactive)
same,parasite load remaining,[10],9.7% (inactive) and 18.2% (inactive)
same,viability,[10],65% and 86.9%
same,inhibition,[11],-2.58% (inactive)
same,red/green cell ratio (normalised),[12],1.13 (inactive)
same,normalised cell number,[12]; [20],1.2
same,normalised cell number,[12]; [21],1.36
same,fold change,[13]; [22],0.965 (inactive) and 0.839 (inactive)
same,fold change,[13]; [23],2.09 and 1.99
same,cell count,[13]; [24],7940 and 8770
same,cell count,[13]; [25],8230 and 10400
same,outcome,[14],inactive
same,z-score,[15],-1.52 (inactive)
COc1c2ccoc2cc2oc(=O)ccc12,inhibition,[1],-19.8%
same,score,[2],1.02
same,rescue above control,[3],6.75
same,cytochrome c release ratio,[4],1.07
same,inhibition of aggregation,[5],80.3%
same,glutamate uptake change,[6],-26.6%
same,inclusion score,[7],2
same,aggregation suppression score,[8],0.569
same,inhibition,[11],-3.29% (inactive)
same,red/green cell ratio (normalised),[12],0.94 (inactive)
same,normalised cell number,[12]; [20],1.1
same,normalised cell number,[12]; [21],1.03
same,fold change,[13]; [22],0.859 (inactive)
same,fold change,[13]; [23],0.824
same,cell count,[13]; [24],8190
same,cell count,[13]; [25],9530
same,z-score,[16]; [26],-0.332 (inactive)
same,z-score,[16]; [27],-0.177
same,remaining NAD,[17],10 nM (inactive)
same,luciferase signal,[18],28 AU (inactive)
NC(N)=NC(=O)c1nc(Cl)c(N2CCCCCC2)nc1N,period change,[9],0.165 h (inactive)
same,inhibition,[11],12.2% (inactive)
same,red/green cell ratio (normalised),[12],0.8 (inactive)
same,normalised cell number,[12]; [20],1.26
same,normalised cell number,[12]; [21],1.01
same,fold change,[13]; [22],1.18 (inactive)
same,fold change,[13]; [23],1.04
same,cell count,[13]; [24],4710
same,cell count,[13]; [25],3990
same,outcome,[14],inactive
same,z-score,[15],-1.46 (inactive)
COc1cc(S(C)=O)ccc1-c1nc2ncccc2[nH]1 (stereo not drawn),inhibition,[1],23%
same,score,[2],1.52
same,rescue above control,[3],8.66
same,cytochrome c release ratio,[4],0.94
same,inhibition of aggregation,[5],3.24%
same,glutamate uptake change,[6],3.5%
same,inclusion score,[7],2
same,aggregation suppression score,[8],1.25
same,survival,[19],5.5 (inactive)
same,parasite load remaining,[10],107% (inactive)
same,viability,[10],101%
same,inhibition,[11],14% (inactive)
same,red/green cell ratio (normalised),[12],1.07 (inactive)
same,normalised cell number,[12]; [20],0.84
same,normalised cell number,[12]; [21],0.9
same,fold change,[13]; [22],0.851 (inactive)
same,fold change,[13]; [23],1.41
same,cell count,[13]; [24],7350
same,cell count,[13]; [25],8630
same,z-score,[16]; [26],-0.22 (inactive)
same,z-score,[16]; [27],0.17
same,luciferase signal,[18],48 AU (inactive)
COc1ccc(-c2cc(=O)c3c(OC)c(OC)c(OC)c(OC)c3o2)cc1,inhibition,[11],-8.06% (inactive)
same,red/green cell ratio (normalised),[12],1.11 (inactive)
same,normalised cell number,[12]; [20],1.14
same,normalised cell number,[12]; [21],1.26
same,fold change,[13]; [22],0.921 (inactive)
same,fold change,[13]; [23],0.924
same,cell count,[13]; [24],6760
same,cell count,[13]; [25],7340
same,z-score,[16]; [26],-0.525 (inactive)
same,z-score,[16]; [27],0.0182
same,luciferase signal,[18],100 AU (inactive)
NC(=O)CC[C@H](N)C(=O)O,period change,[9],-0.065 h (inactive)
same,inhibition,[11],-0.19% (inactive)
same,red/green cell ratio (normalised),[12],0.89 (inactive) and 1.18 (inactive)
same,normalised cell number,[12]; [20],1.22 and 0.97
same,normalised cell number,[12]; [21],1.08 and 1.13
same,fold change,[13]; [22],0.981 (inactive) and 0.937 (inactive)
same,fold change,[13]; [23],0.852 and 0.867
same,cell count,[13]; [24],10400 and 8420
same,cell count,[13]; [25],10600 and 8990
same,outcome,[14],inactive
same,remaining NAD,[17],10 nM (inactive)
same,luciferase signal,[18],40 AU (inactive)
same,z-score,[15],0.01 (inactive)
